Measurements as given in the supplement of paper PMC8975748.
± gives the standard deviation of the averaged measurements.

What was measured:
[1] = test system: Saccharomyces cerevisiae BY4741 SeMeCo community; experiment: z-score of prototroph abundance vs DMSO median; higher = larger share of this subpopulation than in DMSO controls; conditions: 10 µM; 24 h; SM minimal medium; subpopulation (auxotrophy): Prototroph
In short: (§1)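 Automated confocal microscopy of paraformaldehyde-fixed cells was used to follow a Saccharomyces cerevisiae BY4741 community carrying four plasmids, each restoring one auxotrophy and encoding a distinct fluorescent protein. The community was pre-grown overnight to OD600 1.0, diluted to 0.3, and added at 70 µl to 384-well plates acoustically predosed with library drugs (10 µM final) for 24 h of growth in minimal SM medium. Single-auxotroph fluorescent strains set thresholds and autofluorescence correction, and each subpopulation's abundance was scored as a z-score against the vehicle-well median.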

[2] = test system: Saccharomyces cerevisiae BY4741 SeMeCo community; experiment: z-score of subpopulation abundance vs DMSO median, subpopulation auxotrophic for M; higher = larger share of this subpopulation than in DMSO controls; conditions: 10 µM; 24 h; SM minimal medium; subpopulation (auxotrophy): M
In short: as §1

[3] = test system: Saccharomyces cerevisiae BY4741 SeMeCo community; experiment: z-score of subpopulation abundance vs DMSO median, subpopulation auxotrophic for L; higher = larger share of this subpopulation than in DMSO controls; conditions: 10 µM; 24 h; SM minimal medium; subpopulation (auxotrophy): L
In short: as §1

[4] = test system: Saccharomyces cerevisiae BY4741 SeMeCo community; experiment: z-score of subpopulation abundance vs DMSO median, subpopulation auxotrophic for H; higher = larger share of this subpopulation than in DMSO controls; conditions: 10 µM; 24 h; SM minimal medium; subpopulation (auxotrophy): H
In short: as §1

[5] = test system: Saccharomyces cerevisiae BY4741 SeMeCo community; experiment: z-score of subpopulation abundance vs DMSO median, subpopulation auxotrophic for LU; higher = larger share of this subpopulation than in DMSO controls; conditions: 10 µM; 24 h; SM minimal medium; subpopulation (auxotrophy): LU
In short: as §1

[6] = test system: Saccharomyces cerevisiae BY4741 SeMeCo community; experiment: z-score of subpopulation abundance vs DMSO median, subpopulation auxotrophic for HM; higher = larger share of this subpopulation than in DMSO controls; conditions: 10 µM; 24 h; SM minimal medium; subpopulation (auxotrophy): HM
In short: as §1

[7] = test system: Saccharomyces cerevisiae BY4741 SeMeCo community; experiment: z-score of subpopulation abundance vs DMSO median, subpopulation auxotrophic for HU; higher = larger share of this subpopulation than in DMSO controls; conditions: 10 µM; 24 h; SM minimal medium; subpopulation (auxotrophy): HU
In short: as §1

[8] = test system: Saccharomyces cerevisiae BY4741 SeMeCo community; experiment: z-score of subpopulation abundance vs DMSO median, subpopulation auxotrophic for HL; higher = larger share of this subpopulation than in DMSO controls; conditions: 10 µM; 24 h; SM minimal medium; subpopulation (auxotrophy): HL
In short: as §1

[9] = test system: Saccharomyces cerevisiae BY4741 SeMeCo community; experiment: z-score of subpopulation abundance vs DMSO median, subpopulation auxotrophic for HLU; higher = larger share of this subpopulation than in DMSO controls; conditions: 10 µM; 24 h; SM minimal medium; subpopulation (auxotrophy): HLU
In short: as §1

[10] = test system: Saccharomyces cerevisiae BY4741 SeMeCo community; experiment: z-score of subpopulation abundance vs DMSO median, subpopulation auxotrophic for HLM; higher = larger share of this subpopulation than in DMSO controls; conditions: 10 µM; 24 h; SM minimal medium; subpopulation (auxotrophy): HLM
In short: as §1

[11] = test system: Saccharomyces cerevisiae BY4741 SeMeCo community; experiment: z-score of subpopulation abundance vs DMSO median, subpopulation auxotrophic for HUM; higher = larger share of this subpopulation than in DMSO controls; conditions: 10 µM; 24 h; SM minimal medium; subpopulation (auxotrophy): HUM
In short: as §1

[12] = test system: Saccharomyces cerevisiae BY4741 SeMeCo community; experiment: z-score of subpopulation abundance vs DMSO median, subpopulation auxotrophic for LUM; higher = larger share of this subpopulation than in DMSO controls; conditions: 10 µM; 24 h; SM minimal medium; subpopulation (auxotrophy): LUM
In short: as §1

[13] = test system: Saccharomyces cerevisiae BY4741 SeMeCo community; experiment: z-score of subpopulation abundance vs DMSO median, subpopulation auxotrophic for HLUM; higher = larger share of this subpopulation than in DMSO controls; conditions: 10 µM; 24 h; SM minimal medium; subpopulation (auxotrophy): HLUM
In short: as §1

[14] = test system: Saccharomyces cerevisiae BY4741 SeMeCo community; experiment: mean cell size (pixel area) (pixels); higher = larger cells; conditions: 10 µM; 24 h; SM minimal medium
In short: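 A Saccharomyces cerevisiae BY4741 community carrying four plasmids, each with a fluorescent marker and each complementing one auxotrophy, was exposed for 24 h to drug at a final 10 µM in SM medium in acoustically predosed 384-well plates. The overnight preculture (OD600 = 1.0) was diluted to OD600 = 0.3 before 70 µl was added per well. Cells were then fixed with paraformaldehyde, imaged by automated confocal microscopy and analysed in Harmony to derive mean cell pixel area per well, averaged over 3 replicates. Same SeMeCo high-content imaging drug screen: Selleck FDA-approved drugs at 10 µM, 24 h in SM medium, 384-well plates, 3 replicates.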

[15] = test system: Saccharomyces cerevisiae BY4741 SeMeCo community; experiment: z-score of subpopulation abundance vs DMSO median, subpopulation auxotrophic for U; higher = larger share of this subpopulation than in DMSO controls; conditions: 10 µM; 24 h; SM minimal medium; subpopulation (auxotrophy): U
In short: as §1

[16] = test system: Saccharomyces cerevisiae BY4741 SeMeCo community; experiment: z-score of subpopulation abundance vs DMSO median, subpopulation auxotrophic for LM; higher = larger share of this subpopulation than in DMSO controls; conditions: 10 µM; 24 h; SM minimal medium; subpopulation (auxotrophy): LM
In short: as §1

[17] = test system: Saccharomyces cerevisiae BY4741 SeMeCo community; experiment: z-score of subpopulation abundance vs DMSO median, subpopulation auxotrophic for UM; higher = larger share of this subpopulation than in DMSO controls; conditions: 10 µM; 24 h; SM minimal medium; subpopulation (auxotrophy): UM
In short: as §1

Compound	z-score of prototroph abundance [1]	z-score of subpopulation abundance [2]	z-score of subpopulation abundance [3]	z-score of subpopulation abundance [4]	z-score of subpopulation abundance [5]	z-score of subpopulation abundance [6]	z-score of subpopulation abundance [7]	z-score of subpopulation abundance [8]	z-score of subpopulation abundance [9]	z-score of subpopulation abundance [10]	z-score of subpopulation abundance [11]	z-score of subpopulation abundance [12]	z-score of subpopulation abundance [13]	mean cell size [14]	z-score of subpopulation abundance [15]	z-score of subpopulation abundance [16]	z-score of subpopulation abundance [17]
O=C1C(=O)c2ccccc2C(O)=C1C1CCC(c2ccc(Cl)cc2)CC1 (centres undefined) [Atovaquone]	-0.82	-0.46	1.54	1.46	0.47	0.9	0.94	1.12	1.94	0.84	0.71	1.22	0.68	–	–	–	–
CCOC(=O)C1=C(COCCN)NC(C)=C(C(=O)OC)[C@@H]1c1ccccc1Cl [Levamlodipine]	3.33	5.72	1.13	2.66	-6.47	4.13	-6.75	2.19	-3.25	1.82	–	-4.52	-1.12	12.5 ± 0.2	-7.34	3.35	-8.09
Clc1ccc2c(N3CCN(CCCN4CCN(c5ccnc6cc(Cl)ccc56)CC4)CC3)ccnc2c1 [Piperaquine phosphate]	-0.69	1.85	0.02	0.23	-0.13	1.16	-0.29	-0.1	0.33	0.63	–	-0.03	0.31	12.2 ± 0.16	0.1	0.85	0.36
Cc1cc(-c2ccc(/N=N/c3ccc4c(S(=O)(=O)O)cc(S(=O)(=O)O)c(N)c4c3O)c(C)c2)ccc1/N=N/c1ccc2c(S(=O)(=O)O)cc(S(=O)(=O)O)c(N)c2c1O [Evans Blue]	-9.18	-14.3	-1.65	4.9	4.41	-7.3	–	–	429	-2.86	-6.59	–	-2.52	–	1.78	–	-9.56
O=C1c2cccc3c2[C@H](CCC3)CN1[C@@H]1CN2CCC1CC2 [Palonosetron]	-0.11	-0.21	-0.81	-0.77	-0.39	-0.24	-0.06	-0.45	-0.63	-0.49	–	0.34	-0.4	12.2 ± 0.14	-0.35	-0.55	0.49
COc1ccc(CN2CCN(C(c3ccc(F)cc3)c3ccc(F)cc3)CC2)c(OC)c1OC [Lomerizine 2HCl]	-0.1	-0.52	0.3	-0.09	-0.08	0.78	0.22	0.04	0.88	0.32	–	-0.31	-0.64	12.443 ± 0.0032	0.28	0.33	–
Nc1nc2[nH]cc(CCc3ccc(C(=O)N[C@@H](CCC(=O)O)C(=O)O)cc3)c2c(=O)[nH]1 [Pemetrexed Disodium Hydrate]	3.18	-9.02	3.26	3.82	1.43	-4.93	1.99	5.03	11.4	1.25	–	-3.47	3.48	14.5 ± 0.077	-1.03	-3.99	-7.6
